Screens deposited in PubChem BioAssay by several laboratories.
MLLE-PAM2 inh – inhibitors of microRNA-mediated deadenylation, human PABP1 MLLE binding; P11940; GST-MLLE / FITC-PAM2 fluorescence polarization; inhibition, % at 20 µM; 0.36% of 360,000 active; AID 588489; in the data active = inhibition above about 35%, passing the limit was not always enough;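 note: plate controls were DMSO wells with GST-MLLE for no effect and wells lacking GST-MLLE protein for full effect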
eIF4E 4G PPI – blocks eIF4E binding to eIF4G | 0.37% of 220,000 active | P63073+Q04637 | TR-FRET eIF4E-eIF4GI(517-606) binding, 2 h | inhibition, % at 21.7 µM;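 active = inhibition above about 30%, limit read from the data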;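 note: 0% = full FRET control wells and 100% = background wells lacking eIF4GI fragment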
PABP FP inh – blocks human PABP binding to poly(A) RNA; fluorescence polarization; calls only at 35 µM; 1% of 290,000 active; AID 2014;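 note: calls also rest on retests at 20 µM and on dose response follow-up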
eIF4H inh – inhibitors of RNA binding by human eIF4H. Q15056. eIF4H fluorescence polarization binding assay. inhibition, % at 35 µM. 0.94% of 290,000 active. AID 2012;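 note: calls also rest on retests at 20 µM and on dose response follow-up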
Numbers without * were called inactive; i = inactive; ? = inconclusive; nt = no result given; + = active, no number. In the library only some 1.5% were active in any assay of this set; here they are far more common. Unless noted, the rule behind the calls is not given here.

SMILES	MLLE-PAM2 inh	eIF4E 4G PPI	PABP FP inh	eIF4H inh
COC(=O)CNC(=O)CN1c2cccc3cccc(c23)S1(=O)=O	-6.7	1.6	+	?
C(#Cc1ccccc1)C[N+]1(CC#Cc2cccc3ccccc23)CCOCC1	5.2	0.6	i	-3.3
O=c1[nH]cc(N(CCO)CCO)c(=O)[nH]1	2.1	93.9*	i	-0.5
COc1ccc([C@H]2CN(c3ccc(OC)cc3)C(=O)[C@@H]2CC(=O)Nc2ccccc2)cc1	1.1	nt	nt	nt
O=C(O)c1ccc(-c2ccc(/C=C3\NC(=O)N(Cc4ccc(Cl)cc4)C3=O)o2)cc1Cl	-16.2	13.1	+	86.4
CCNc1ccc(C(=O)OCC(=O)NC(C)c2ccccc2)cc1[N+](=O)[O-] (configuration not stated)	-42.8	46.1*	i	-10.3
Cc1oc(-c2ccc(F)cc2)cc1-c1nn2c(-c3ccoc3C)nnc2s1	-17.0	nt	+	79.5*
CCOC(=O)c1c(OCC)[nH]c2c1cc(O)c1ccccc12	25.5	4.7	+	72.2*
CC(=O)Nc1ccc(C=C(C#N)c2ccc(C)cc2)cc1	6.6	nt	nt	nt
O=C(/C=C/c1ccco1)N(c1ccccn1)c1ccccn1	16.6	34.4*	i	100.7*
NC(Cc1ccc(C(F)(F)F)cc1)c1csc(Nc2nccc(C(F)(F)F)n2)n1 (configuration not stated)	-5.8	nt	nt	nt
CCOC(=O)c1c(=O)n(O)c2ccc(C)cc2[n+]1[O-]	-54.5	-3.9	+	103.5*
O=C1CN(C(=O)COC(=O)c2cc(Cl)ccc2[N+](=O)[O-])c2ccccc2N1	-18.9	nt	nt	nt
COc1ccccc1S(=O)(=O)N(C)C[C@H]1OCc2cnnn2CCCC(=O)N([C@@H](C)CO)C[C@@H]1C	11.5	nt	nt	nt
C[C@@H]1CN([C@H](C)CO)S(=O)(=O)c2ccc(C3=CCCCC3)cc2O[C@H]1CN(C)C(=O)Cc1cccnc1	-1.8	nt	nt	nt
COc1cc2c(cc1OC)CN(C(=O)COc1ccc(C#N)cc1)CC2	12.8	-5.8	+	6.8*
O=C1c2ccccc2CC1Sc1nnc(-c2ccncc2)o1 (configuration not stated)	-9.5	-1.8	+	4.2*
Cc1ccc(-c2csc3ncn(CC#N)c(=O)c23)cc1C	-10.3	nt	+	54.0*
CCOC(=O)c1c2ccc(OCC(=O)NN)cc2n2ccccc12	58.0*	-2.4	i	9.7
COc1ccc(CCNC(=O)c2ccc3c(=O)n(Cc4ccco4)c(=S)[nH]c3c2)cc1OC	-28.8	-12.8	+	72.8*
Cc1nc2ccc(N=NC3=C(O)CC(C)(C)CC3=O)cc2s1	-9.4	-0.5	i	-14.4
COc1ccc2[nH]c(=O)c(CN(Cc3cccs3)C(=S)NCC3CCCO3)cc2c1 (configuration not stated)	-128.4	71.0*	i	1.6
COc1cc(/C=C2\SC(=O)N(Cc3ccc(Cl)cc3)C2=O)cc([N+](=O)[O-])c1O	-4.6	60.7*	i	15.2
COc1ccc(Oc2ncnc3sccc23)cc1	-9.3	1.7	i	-12.2
N=c1c(C(=O)NCc2ccco2)cc2c(=O)n3ccccc3nc2n1C1CCCC1	32.3	nt	+	77.7*
SMILES	MLLE-PAM2 inh	eIF4E 4G PPI	PABP FP inh	eIF4H inh
CCOc1ccccc1OCc1nn2c(COc3ccccc3)nnc2s1	25.2	31.6*	i	-7.3
O=C(Nc1ccc2ncccc2c1)c1ccccc1Cl	-132.2	1.7	+	0.4
COc1c(C)cc(C(O)c2ncc(-c3cccc(F)c3)[nH]2)cc1C (configuration not stated)	-21.1	nt	nt	nt
COC(=O)C1=C(C)NC(=O)/C1=C\N(C)C	42.5*	3.1	+	78.8*
CCc1ccc(C(=O)CSC2=C(C#N)C(c3ccco3)C(C(C)=O)=C(C)N2)cc1 (configuration not stated)	nt	-8.3	i	71.5*
COc1cc(OC)c(C2CC(=O)N3CN(C)CSC3=C2C#N)cc1OC (configuration not stated)	-2.7	-7.2	i	14.0
Cc1cc2c(=O)n(NC(N)=O)c(C)nc2s1	-2.4	2.5	i	-7.6
CCC1S/C(=C(\C#N)C(=O)NCc2ccco2)N(c2ccc(Br)cc2)C1=O (configuration not stated)	2.8	3.9	+	73.3*
CCc1nc2c(OCc3c(C)noc3C)cccn2c1N(C=O)Cc1ccccc1	-5.8	nt	nt	nt
COc1nccnc1NS(=O)(=O)c1ccc(NC(=S)NC(=O)c2ccc(F)cc2)cc1	48.8*	6.7	i	-3.8
C[C@@H]1CN([C@H](C)CO)S(=O)(=O)c2ccc(C#Cc3cccc(F)c3)cc2O[C@@H]1CN(C)C(=O)CN1CCOCC1	-2.6	nt	nt	nt
CCNc1ccc(C(=O)OCC(=O)NCc2ccc(C)cc2)cc1[N+](=O)[O-]	1.5	2.5	i	5.5
Cc1ccc(C(=O)OCC(=O)N2CCC(C)CC2)cc1S(=O)(=O)N1CCOCC1	-4.0	nt	nt	nt
Cc1ccc(S(=O)(=O)N(Cc2ccccc2)Cc2ccco2)cc1	-0.2	5.2	i	-10.3
COc1cc2c(cc1OC)C(=NO)CCCC2	-3.1	nt	nt	nt
CCc1ccc(N(CC(=O)N2CCCC2)S(C)(=O)=O)cc1	3.1	nt	nt	nt
Cc1ccc(C)c(C(O)c2ncc(-c3ccc4ccccc4c3)[nH]2)c1 (configuration not stated)	6.5	nt	nt	nt
Cc1[nH]c2ccccc2c1/C=C/C(=O)c1ccncc1	-75.1	-1.8	+	72.1*
COc1ccc(CCNC(=O)c2cc3c(=O)n4cccc(C)c4nc3n(Cc3ccco3)c2=N)cc1OC	0.6	nt	i	63.3*
CC(NS(=O)(=O)c1ccc2c(c1)oc(=O)n2C)c1ccccc1 (configuration not stated)	6.4	nt	+	90.7
CC(C)N(C1=N/C(=C\c2ccco2)C(=O)N1c1ccccc1)C(C)C	-7.8	3.4	i	115.9
CC1(C(=O)Nc2ccc3c(c2)OCCO3)CC1(Cl)Cl (configuration not stated)	-3.0	nt	i	-1.6
O=C(C[n+]1cc(Br)cc(Br)c1)c1cccc([N+](=O)[O-])c1	12.0	0.7	i	-5.5
CC1(C(=O)N2CCCCC2)CCN1C(=O)C1(c2ccccc2)CC1 (configuration not stated)	-6.5	nt	nt	nt
COc1cc(-c2c(C(C)=O)c(C)nc3c2C(=O)c2ccccc2-3)cc(OC)c1OC	-4.5	nt	i	6.8
SMILES	MLLE-PAM2 inh	eIF4E 4G PPI	PABP FP inh	eIF4H inh
CCOC(=O)C1=C(O)/C(=C/c2ccccn2)SC1=Nc1ccc(Cl)cc1	-4.4	6.8	i	+
Cc1ccc(NC(=O)CN2CCN(S(=O)(=O)c3ccc4c(c3)OCCO4)CC2)c(C)c1	-16.0	nt	nt	nt
CCOC(=O)c1cnn(Cc2ccccc2)c1N	2.5	1.4	i	-1.9
NC(CCc1ccccc1)c1csc(NC(=O)Nc2ccccc2Oc2ccccc2)n1 (configuration not stated)	-3.6	nt	nt	nt
O=C(NCC(c1ccco1)N1CCN(c2ccccc2)CC1)C1CCCCC1 (configuration not stated)	-0.5	nt	nt	nt
Oc1cc2c(cc1C(c1ccc(Br)cc1)N1CCCC1)OCO2 (configuration not stated)	31.0	43.6*	i	-13.6
O=S1(=O)CC(N2CCN(CC3CC3)CC2)CN1Cc1ccc(F)cc1 (configuration not stated)	-6.9	nt	nt	nt
CNC(=O)/C(C#N)=C\c1ccc(CNS(=O)(=O)c2ccccc2)o1	-7.3	0.1	i	8.9
